Calls of active or inactive are those of the source.

Assay [1] concerns Plasmodium falciparum Sir2 (PF13_0152, Sir2A). The assay is described as follows: Plasmodium falciparum Sir2A binding compounds – biochemical, small-molecule microarray, 635 nm fluorescence, primary screen (AID 1098).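 Also: score merges spot fluorescence intensity with its signal-to-noise ratio.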 To be noted: fluorescence 635 nm, higher = more signal.
Assay [2] in a line: probe aDKK1 binding to arrayed compounds – biochemical, biotinylated probe, 635/667 nm fluorescence, primary screen (AID 1099).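 Also: score merges 667nm spot fluorescence with signal to noise across triplicate slides; reference of the scale not given here.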 The following applies: small-molecule microarray, higher = more signal.
Assay [3] in a line: probe aCHRDL2 binding to arrayed compounds – biochemical, biotinylated probe, 635/667 nm fluorescence, primary screen (AID 1100). To be noted: small-molecule microarray, higher = more signal.
A short description of assay [4]: change in splice reporter luminescence, either direction, cell-based, HEK293, spliceosome inhibition project, primary screen (AID 1101).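 Also: HEK293 cells carrying a splicing-competent luciferase reporter gene; test concentration not given here.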 To be noted: HEK293 splicing luciferase reporter, 24 h, higher = more signal, called active from +8 up or from −8 down. In general terms: In a reporter assay the amount or activity of a reporter protein is the signal.
For assay [5], the target named is Fibroblast growth factor 10 (Homo sapiens) (UniProt O15520). Put plainly: compounds binding fibroblast growth factor 10 – biochemical, small-molecule microarray, 635 nm fluorescence, primary screen (AID 1102). The following applies: FGF10 binding, fluorescence 635 nm, higher = more signal.
Assay [6] relates to glycogen synthase kinase-3 (GSK3A per assay name; protocol says GSK3B). The assay is described as follows: compounds binding glycogen synthase kinase-3 – biochemical, small-molecule microarray, 635 nm fluorescence, GSK3A, primary screen (AID 1103). Also: the record names both GSK3A and GSK3B. To be noted: fluorescence 635 nm, higher = more signal.
The target of assay [7] is Epidermal growth factor receptor (Homo sapiens) (UniProt P00533). Put plainly: compounds binding epidermal growth factor receptor – biochemical, small-molecule microarray, 635 nm fluorescence, primary screen (AID 1104).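 Also: score merges 667 nm emission intensity with spot signal to noise over triplicate slides.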 The following applies: EGFR binding, higher = more signal.
In assay [8] the target is Follistatin-related protein 3 (Homo sapiens) (UniProt O95633). Put plainly: compounds binding follistatin-related protein 3 – biochemical, small-molecule microarray, 635 nm fluorescence, primary screen (AID 1105).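 Also: score merges emission near 667 nm and signal to noise per printed spot across three slides.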 To be noted: FSTL3 binding, higher = more signal.
The target in assay [9] is Dickkopf-related protein 1 (Homo sapiens) (UniProt O94907). Put plainly: small molecules binding DKK1 protein – biochemical, small-molecule microarray, 635 nm fluorescence scan, primary screen (AID 1106).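 Also: score merges emission near 667 nm with signal to noise over three replicate slides.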 The following applies: higher = more signal.
Assay [10] relates to Inhibin beta A chain (activin A). The assay is described as follows: small molecules binding activin A – biochemical, small-molecule microarray, 635 nm fluorescence scan, primary screen (AID 1107).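 Also: mouse activin A protein probed at 4.33 µg/mL on printed slides; score merges bound-protein fluorescence near 667 nm with spot signal-to-noise.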 To be noted: INHBA, higher = more signal.

Dickkopf-related protein 1 (Homo sapiens), sequence (O94907 whole entry, looked up): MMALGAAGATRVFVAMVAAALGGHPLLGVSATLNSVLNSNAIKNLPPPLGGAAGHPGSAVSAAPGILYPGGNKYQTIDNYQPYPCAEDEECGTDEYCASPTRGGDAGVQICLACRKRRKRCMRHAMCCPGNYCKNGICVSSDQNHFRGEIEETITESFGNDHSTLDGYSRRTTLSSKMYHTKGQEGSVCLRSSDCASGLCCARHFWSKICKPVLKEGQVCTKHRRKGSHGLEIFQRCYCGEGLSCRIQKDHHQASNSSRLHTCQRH
Follistatin-related protein 3 (Homo sapiens), sequence (O95633 whole entry, looked up): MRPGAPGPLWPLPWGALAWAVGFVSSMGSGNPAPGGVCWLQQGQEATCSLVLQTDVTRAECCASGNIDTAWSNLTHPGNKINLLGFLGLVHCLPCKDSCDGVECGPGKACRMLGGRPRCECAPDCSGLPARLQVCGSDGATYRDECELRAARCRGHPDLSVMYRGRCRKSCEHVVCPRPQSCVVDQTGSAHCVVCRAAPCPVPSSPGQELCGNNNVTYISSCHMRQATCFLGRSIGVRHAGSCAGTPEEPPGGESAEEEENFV
Epidermal growth factor receptor (Homo sapiens), sequence (P00533 whole entry, looked up): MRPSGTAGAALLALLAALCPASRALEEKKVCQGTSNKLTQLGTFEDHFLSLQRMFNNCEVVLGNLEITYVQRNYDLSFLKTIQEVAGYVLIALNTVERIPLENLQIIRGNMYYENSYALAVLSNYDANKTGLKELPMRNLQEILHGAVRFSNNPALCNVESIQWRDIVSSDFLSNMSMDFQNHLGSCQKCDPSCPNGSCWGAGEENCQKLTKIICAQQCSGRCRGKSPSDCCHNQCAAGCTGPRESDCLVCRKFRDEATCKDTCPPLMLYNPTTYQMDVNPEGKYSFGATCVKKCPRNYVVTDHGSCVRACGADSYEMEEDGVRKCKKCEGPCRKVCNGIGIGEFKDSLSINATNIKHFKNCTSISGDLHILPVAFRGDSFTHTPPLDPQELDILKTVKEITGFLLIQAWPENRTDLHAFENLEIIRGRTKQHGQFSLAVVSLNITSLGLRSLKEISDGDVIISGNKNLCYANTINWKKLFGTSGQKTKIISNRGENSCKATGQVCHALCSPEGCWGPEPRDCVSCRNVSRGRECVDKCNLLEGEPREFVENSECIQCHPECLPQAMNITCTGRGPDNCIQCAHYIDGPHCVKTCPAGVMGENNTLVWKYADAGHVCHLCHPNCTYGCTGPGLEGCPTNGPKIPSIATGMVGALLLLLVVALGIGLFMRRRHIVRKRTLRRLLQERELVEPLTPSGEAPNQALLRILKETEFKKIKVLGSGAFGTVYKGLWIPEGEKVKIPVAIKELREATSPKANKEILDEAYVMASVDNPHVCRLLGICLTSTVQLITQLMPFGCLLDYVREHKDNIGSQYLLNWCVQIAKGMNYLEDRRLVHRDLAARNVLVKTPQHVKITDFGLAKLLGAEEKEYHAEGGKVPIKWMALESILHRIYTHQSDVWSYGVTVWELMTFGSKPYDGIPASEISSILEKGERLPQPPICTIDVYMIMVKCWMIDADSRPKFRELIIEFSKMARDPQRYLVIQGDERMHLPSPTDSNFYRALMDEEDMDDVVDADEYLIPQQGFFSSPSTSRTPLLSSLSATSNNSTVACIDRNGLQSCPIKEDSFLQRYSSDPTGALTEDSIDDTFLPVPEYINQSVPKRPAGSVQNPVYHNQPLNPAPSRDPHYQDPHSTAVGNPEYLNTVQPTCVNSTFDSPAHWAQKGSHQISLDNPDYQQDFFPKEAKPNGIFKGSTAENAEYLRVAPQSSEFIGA
Fibroblast growth factor 10 (Homo sapiens), sequence (O15520 whole entry, looked up): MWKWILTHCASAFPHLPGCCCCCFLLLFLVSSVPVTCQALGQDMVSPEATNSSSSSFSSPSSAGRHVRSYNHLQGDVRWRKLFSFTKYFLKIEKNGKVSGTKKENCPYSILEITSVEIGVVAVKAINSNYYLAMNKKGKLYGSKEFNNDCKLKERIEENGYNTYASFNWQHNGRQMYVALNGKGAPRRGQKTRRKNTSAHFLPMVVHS

For the molecule `CCCCC(=C=CC[C@H](O)c1ccc(OCCO)cc1)C[C@H](O)c1ccccn1`, the composite z-score in [1] is 0.856; in assay [2], -0.0313; in assay [3], -0.112; in [5], 1.35; in assay [6] it was 0.583; in assay [7], -0.229. Moreover, the composite z-score in [8] was 0.416; in assay [9], 0.215; in assay [10], 0.669. Besides, the z-score in assay [4] was 0.107 (inactive).
As for `C[C@]1(C(=O)NCC(F)(F)F)c2ccccc2C(=O)N(Cc2ccc(OC(F)(F)F)cc2)[C@H]1c1ccc(CO)cc1`, the composite z-score in assay [1] was 1.34; in assay [2], -0.0378; in [3], 0.0314; in assay [5], 0.155; in assay [6], -0.507; in [7] it was 0.179. Moreover, the composite z-score was -0.345 in assay [8], 0.0106 in [9] and 0.19 in [10]. Further, the z-score in assay [4] is -0.24 (inactive).
With `COc1ccc(C(O)C2C=CC3C(=O)N(C)C(=O)C3N2Nc2ccc([N+](=O)[O-])cc2[N+](=O)[O-])cc1OCc1ccccc1` (stereo not given), the composite z-score in assay [1] was 0.994; in assay [2], 1.23; in assay [3], 1.24; in assay [5] it was 0.895; in [6], 0.858; in assay [7], 0.0333. Moreover, the composite z-score in [8] is 0.84; in assay [9] it was -0.508; in [10] it was 0.718. Also, in assay [4], the z-score is 1.16 (inactive).
For the molecule `C=CCC(OC(C)=O)[C@@H]1[C@@H](N(Cc2cc3ccccc3o2)C(=O)c2ccc(-c3ccccc3)cc2)c2cc(OCCCO)ccc2N1C(=O)c1ccc2ccccc2n1` (stereo not given in full), the composite z-score is -0.148 in assay [1]; 0.0919 in assay [2]; 0.51 in assay [3]; -0.0302 in assay [5]; -1.24 in assay [6]; -0.0803 in assay [7]. The composite z-score in assay [8] was -0.205; in assay [9] it was 0.157; in assay [10] it was 1.33. In addition, in [4], the z-score is -0.0569 (inactive).
`CCCCN1CC=CC23O[C@@H]4C=CCOC(=O)[C@@H]4[C@H]2C(=O)N(CCO)[C@@H]3C1=O` (stereo not given in full): the composite z-score in assay [1] was 1.58; in assay [2], 0.125; in assay [3], 0.537; in assay [5] it was -1.25; in assay [6] it was -0.641; in assay [7], -1.54. Further, the results for the composite z-score in assay [8], in assay [9] and in [10] were -1.24, -1.58 and -0.112, respectively. Besides, the z-score in assay [4] was 0.499 (inactive).
For the molecule `COC(=O)[C@@]1(CCC(=O)OC(C)(C)C)N=C(c2ccc(OCCCO)cc2)O[C@H]1c1ccccc1CN=[N+]=[N-]`, the composite z-score was 1.3 in assay [1]; 0.425 in assay [2]; 0.87 in assay [3]; -0.035 in [5]; -0.546 in assay [6]; -0.827 in [7]. The composite z-score in assay [8] is 0.157; in assay [9], -0.346; in assay [10], 0.282. Moreover, the z-score in assay [4] was 1.29 (inactive).
Take `O=C1c2ccccc2[C@](Cc2ccccc2I)(C(=O)O)[C@H](c2ccc(CO)cc2)N1Cc1ccccc1`: the composite z-score in assay [1] was 1.39; in [2], 0.486; in assay [3], 0.736; in assay [5], -0.011; in assay [6], -0.0481; in assay [7] it was -0.964. Besides, the composite z-score was -0.509 in assay [8], -0.69 in [9] and -0.309 in assay [10]. Moreover, the z-score in assay [4] is 0.188 (inactive).
Consider `N[C@@H](Cc1ccccc1)Cn1cc(C2(O)CCCCC2)nn1`, for which the composite z-score in assay [1] is -0.431; in [2], -0.149; in assay [3] it was 0.174; in [5], -0.493; in [6], -0.507; in assay [7] it was 0.0669. In addition, the figures for the composite z-score in assay [8], in [9] and in [10] were -0.133, -0.0564 and -0.239, respectively. Moreover, the z-score in assay [4] is 0.242 (inactive).
As for `COCCOC(=O)N1C(=O)[C@@]2(c3cc(C#CC4(O)CCCCCC4)ccc31)[C@H](c1ccc(OCCO)cc1)N1[C@H](c3ccccc3)[C@H](c3ccccc3)OC(=O)[C@H]1[C@@H]2C(N)=O`, the composite z-score in [1] amounted to 1.37; in assay [2], 0.0809; in [3], 0.0419; in [5] it was 1.14; in assay [6], 1.31; in [7], 0.883. In addition, the composite z-score was 1.22 in [8], 0.617 in assay [9] and 1 in assay [10]. Moreover, the z-score in [4] is -1.47 (inactive).
On to `CC(=O)c1ccc(C(O)C2C=CC3C(=O)NC(=O)C3N2Nc2ccc(Cl)cc2Cl)cc1` (stereo not given), for which the composite z-score in assay [1] is 0.366; in assay [2], 0.947; in assay [3], 1.02; in assay [5] it was 0.554; in assay [6] it was -0.454; in [7] it was 0.0262. Besides, the values for the composite z-score in assay [8], in [9] and in assay [10] were 0.141, -0.291 and 1.03, respectively. In assay [4], the z-score was 0.58 (inactive).
Turning to `COCCOC(=O)N1C(=O)[C@@]2(c3cc(C#CCC(C(=O)OC)C(=O)OC)ccc31)[C@H](C(N)=O)[C@H]1C(=O)O[C@H](c3ccccc3)[C@H](c3ccccc3)N1[C@@H]2c1ccc(OCCO)cc1`, the composite z-score in assay [1] came out at 1.13; in assay [2] it was 0.271; in assay [3] it was 0.25; in [5] it was 1.11; in assay [6], 1.31; in assay [7] it was 0.776. Further, the composite z-score in assay [8] is 1.01; in [9] it was 0.614; in [10], 0.444. The z-score in assay [4] was -0.517 (inactive).
For `COCCOC(=O)N1C(=O)[C@@]2(c3cc(C#CC4=CCCCC4)ccc31)[C@H](c1ccccc1OCCO)N1[C@H](c3ccccc3)[C@H](c3ccccc3)OC(=O)[C@H]1[C@@H]2C(N)=O`, the composite z-score in [1] is 1.35; in assay [2], -0.0668; in assay [3] it was -0.144; in [5] it was 1.29; in [6], 1.31; in [7], 0.766. Further, the composite z-score in assay [8] came to 1.2; in [9], 0.912; in assay [10] it was 0.557. In addition, the z-score in assay [4] is -3.87 (inactive).
For `CCCC=C(CCC)[C@@H](NC(=O)c1ccccc1)c1ccc(C(=O)OC)cc1`, the composite z-score in assay [1] was 0.578; in assay [2] it was 0.374; in [3], -0.0902; in assay [5], 1; in [6], 0.294; in [7], 0.891. In addition, the results for the composite z-score in assay [8], in assay [9] and in assay [10] were 0.806, 0.162 and 0.613, respectively. In addition, the z-score in [4] is -1.98 (inactive).
Consider `N#Cc1ccc(C(O)C2C=CC3C(=O)N(c4ccccc4)C(=O)C3N2Nc2ccc([N+](=O)[O-])cc2)cc1` (stereo not given), for which the composite z-score was 1.37 in [1]; 0.904 in assay [2]; 1.16 in assay [3]; 0.395 in [5]; 1.09 in assay [6]; -0.175 in assay [7]. For the same molecule, the composite z-score in [8] was 0.516; in assay [9], -0.274; in assay [10] it was 0.958. Moreover, in assay [4], the z-score was 0.448 (inactive).
Turning to `COC(=O)c1c(CC[C@@H](CO)NC(=O)N[C@@H](Cc2ccccc2)Cn2cc(-c3cncn3C)nn2)oc(C(C)=O)c1C(=O)OC`, the composite z-score was 0.942 in assay [1]; -0.193 in [2]; -0.192 in assay [3]; 0.481 in assay [5]; 0.352 in [6]; -0.913 in assay [7]. The composite z-score in [8] is 0.367; in assay [9], -0.376; in assay [10] it was -0.721. In addition, in assay [4], the z-score is -1.71 (inactive).
On to `Cc1ccc(F)cc1S(=O)(=O)N[C@@H]1CCN(Cc2ccc3c(c2)OCO3)C1`, for which the composite z-score in assay [1] is 0.0014; in [2] it was -0.247; in assay [3] it was -0.289; in [5], -0.24; in assay [6] it was -0.191; in assay [7], 0.0122. The composite z-score was -0.272 in [8], 0.537 in assay [9] and 0.528 in [10]. Further, the z-score in [4] is -0.0924 (inactive).

Values taken from PubChem BioAssay.
